Assay results from article PMC4336329 (PLoS ONE, 2015).
In all, about 310,000 compounds went through this assay and about 14,000 (4.5%) showed an effect of 50% or more. Effects have a minus sign here. Only a selection was taken, and strong results are over-represented in it overall.

Target: human ether-à-go-go-related gene (hERG) potassium channel (human, UniProt Q12809)
Assay: primary screen, population patch clamp on CHO cells stably expressing hERG; higher = less effect of the substance
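Further: peak tail current of the secondary pulse compared with the same well before compound.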

Chain of human ether-à-go-go-related gene (hERG) potassium channel (Q12809 whole entry, looked up): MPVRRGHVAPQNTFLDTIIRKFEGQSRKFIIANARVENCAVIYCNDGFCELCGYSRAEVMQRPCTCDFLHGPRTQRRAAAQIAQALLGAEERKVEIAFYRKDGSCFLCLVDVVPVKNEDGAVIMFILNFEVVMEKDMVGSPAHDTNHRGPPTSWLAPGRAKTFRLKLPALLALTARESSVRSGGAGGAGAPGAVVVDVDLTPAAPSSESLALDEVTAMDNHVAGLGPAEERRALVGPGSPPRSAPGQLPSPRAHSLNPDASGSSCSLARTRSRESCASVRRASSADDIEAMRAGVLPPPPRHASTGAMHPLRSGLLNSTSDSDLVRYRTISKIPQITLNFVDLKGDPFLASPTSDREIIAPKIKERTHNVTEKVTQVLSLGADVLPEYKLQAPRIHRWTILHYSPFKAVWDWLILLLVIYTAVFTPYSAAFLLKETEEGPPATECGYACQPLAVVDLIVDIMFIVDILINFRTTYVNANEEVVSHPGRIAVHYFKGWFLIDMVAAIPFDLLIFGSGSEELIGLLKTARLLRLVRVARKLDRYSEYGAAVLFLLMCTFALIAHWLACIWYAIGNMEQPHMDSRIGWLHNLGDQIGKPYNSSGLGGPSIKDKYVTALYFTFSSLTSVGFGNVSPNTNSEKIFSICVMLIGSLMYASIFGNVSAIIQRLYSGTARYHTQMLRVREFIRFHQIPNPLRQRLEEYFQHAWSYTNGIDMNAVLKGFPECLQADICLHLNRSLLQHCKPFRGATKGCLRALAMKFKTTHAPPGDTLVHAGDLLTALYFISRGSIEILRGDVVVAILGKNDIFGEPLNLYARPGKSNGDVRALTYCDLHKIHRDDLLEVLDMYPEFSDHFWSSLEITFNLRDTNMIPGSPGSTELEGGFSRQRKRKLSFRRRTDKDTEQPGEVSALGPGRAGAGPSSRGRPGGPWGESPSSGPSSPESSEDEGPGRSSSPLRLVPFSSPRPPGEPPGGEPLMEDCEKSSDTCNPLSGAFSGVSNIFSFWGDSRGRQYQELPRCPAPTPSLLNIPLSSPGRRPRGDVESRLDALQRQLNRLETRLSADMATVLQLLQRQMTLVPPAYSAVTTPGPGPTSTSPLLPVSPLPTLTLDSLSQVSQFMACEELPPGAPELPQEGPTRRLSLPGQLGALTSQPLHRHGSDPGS

Row | Structure (SMILES) | hERG current change (%, negative = inhibition) at 10uM
1 | O=C(CSc1nc2ccccc2[nH]1)N1CCN(c2ccc(F)cc2)CC1 | -55.6%
2 | CCOc1ccc(C(=O)C2CCN(CC(=O)Nc3ccccc3N3CCOCC3)CC2)cc1 | -53.6%
3 | CC(=O)N1CCN(C(=O)c2ccc(-c3cccc(C(F)(F)F)c3)o2)CC1 | -53.5%
4 | COc1ccc(-n2c(SCC(=O)O)nc3sc4c(c3c2=O)CCCC4)cc1 | 20.3%
5 | Cc1ccc(S(=O)(=O)Nc2ccccc2C(=O)N2CCN(C)CC2)cc1 | -3.2%
6 | CC1CCN(C(=O)c2ccc3c(c2)NC(=O)CN3)CC1 | 8.49%
7 | CC(C)C(=O)Nc1cccc(NC(=O)c2cc3ccccc3o2)c1 | -22%
8 | O=C(NCc1ccco1)c1ccccc1NS(=O)(=O)c1cccs1 | 3.9%
9 | O=C1CS/C(=N\NC(=O)c2ccccc2)N1 | 15.6%
10 | CCOc1cc(CNC2CCCC2)ccc1OCc1ccccc1Cl.Cl | -50.6%
11 | Cc1cc(C(F)(F)F)nc(SCc2ccc(C(=O)O)o2)n1 | -2.51%
12 | Cc1cc(O)c(-c2ccno2)cc1Cl | 13%
13 | N#C/C(=C/c1ccc(N2CCCC2)c([N+](=O)[O-])c1)c1nc2ccccc2[nH]1 | -3.43%
14 | CC(=O)OC[C@]1(OC(C)=O)C[C@@]23CC[C@H]4[C@@](C)(CCC[C@@]4(C)C(=O)O)[C@@H]2CC[C@@H]1C3 | 4.84%
15 | CC(OC(=O)c1cc2sccc2n1C)C(=O)NCC1CCCO1 (stereo not shown) | 0.798%
16 | O=C(NC1CCCN(Cc2ccc(Cl)cc2)C1)c1c(F)ccc(F)c1F (stereo not shown) | -75.3%
17 | CN1CCN(C(c2ccccc2)c2ccccc2)CC1.Cl | -12.1%
18 | CC(C)(C)OC(=O)NC(CC(=O)OCc1ccccc1)C(=O)O (stereo not shown) | 10.1%
19 | O=C(COC(=O)c1cccs1)Nc1cccc(Cl)c1 | 10.2%
20 | Cc1ccc(OCC(=O)Nc2nnc(S(=O)(=O)N3CCC(C)CC3)s2)cc1 | 19.2%
21 | COc1cccc(-c2nnn(CC(=O)O)n2)c1 | 9.1%
22 | CC(C)NC[C@H](O)COc1ccc(CC(N)=O)cc1 | 12.8%

Row | Structure (SMILES) | hERG current change (%, negative = inhibition) at 10uM
23 | CCOC(=O)c1sc(NC(=O)c2ccc(C)o2)nc1C | -5.35%
24 | CSc1ccc(C(=O)C2CCCN(C(=O)Cn3cnnn3)C2)cc1 (stereo not shown) | -12.8%
25 | CCN(Cc1ccccc1)C(=O)C1CCN(C(=O)Nc2ccccc2)CC1 | 14.8%
26 | O=C(CC1N=C2c3ccccc3N=C(SCc3ccccc3Cl)N2C1=O)NCc1ccco1 (stereo not shown) | -47%
27 | COc1ccc(Cn2c(=S)[nH]c3cc(OC)c(OC)cc3c2=O)cc1 | 20.4%
28 | Cc1ccc(Nc2nc(NCCCN3CCOCC3)nc(N)c2[N+](=O)[O-])cc1C | -5.15%
29 | COc1ccc(NC(=O)c2cc(-c3ccccn3)nc3ccccc23)cc1S(=O)(=O)N(C)C | -16.6%
30 | N#CCC(=O)Nc1ccc(C(=O)N2CCN(c3ccccn3)CC2)cc1 | 18.4%
31 | Nc1ccc(-c2ccc(N)c(C(=O)O)c2)cc1C(=O)O | 7.74%
32 | C/C(=N\NC(=O)c1cc(-c2ccccc2C)nc2ccccc12)c1cccnc1 | -10.3%
33 | CCCC(=O)NCCc1nc2ccccc2n1CCC | 1.27%
34 | O=C(O)Cn1c(=O)c2c(c3ccccc31)CCC2 | 11.9%
35 | NNC(=O)c1ccc(Oc2cc(Cl)cc(Cl)c2)o1 | 1.1%
36 | COc1ccc(-c2csc(N(CCCN(C)C)C(=O)c3ccc(Br)cc3)n2)cc1.O=C(O)C(=O)O | -44%
37 | O=C(Nc1ccc(Cl)cn1)c1cccc(S(=O)(=O)N2CCCC2)c1 | -50.9%
38 | O=C(OCc1ccccc1Cl)C1CC(=O)N(Cc2ccco2)C1 (stereo not shown) | 11.4%
39 | CCC(=O)N(CC)c1nc(-c2ccc(OC)cc2)cs1 | -5.81%
40 | Cc1ccc(-c2cc(C(=O)NCCCn3ccnc3)no2)cc1 | -42.9%
41 | O=C(c1ccc(C(F)(F)F)cc1)C1CCCN(Cc2ccncc2)C1 (stereo not shown) | -23.7%
42 | CC(Oc1ccc2c3c(c(=O)oc2c1)CCCC3)C(=O)NCC(O)c1ccccc1 (stereo not shown) | 16.8%
43 | O=C(NC1CCCCC1)c1ccc(S(=O)(=O)N2CCCCC2)cc1 | -6.43%
44 | O=C(Nc1ccc2ccccc2c1)NC1CCS(=O)(=O)C1 (stereo not shown) | 6.88%

Row | Structure (SMILES) | hERG current change (%, negative = inhibition) at 10uM
45 | O=C(O)CSc1cc(C(=O)c2ccccc2O)cn2c(=O)c3c(-c4ccccc4)csc3nc12 | -1.71%
46 | CN(C)C1(CNC(=O)C2CCN(S(=O)(=O)c3cc(Cl)ccc3Cl)CC2)CCCCC1 | -64.1%
47 | COc1ccc(/C(N)=N/OC(=O)c2ccc(OC)c([N+](=O)[O-])c2)cc1OC | -65%
48 | CCCc1cc(N2CCCC(C(=O)Nc3ccc(OC)cc3OC)C2)n2ncnc2n1 (stereo not shown) | -51.4%
49 | COc1cccc(CNc2ccccc2O)c1OCc1ccccc1F | -1.17%
50 | COCCOCC(O)CN1CCN(c2ccc(C)cc2)CC1.O=C(O)C(=O)O (stereo not shown) | -11.2%
51 | O=C(c1ccc(-c2ccccc2)cc1)C1CCCN(Cc2ccncc2)C1 (stereo not shown) | -62.6%
52 | Cc1nn(CC(=O)NCCN2CCCCC2C)c(=O)c2cc(-c3ccccc3)nn12 (stereo not shown) | -48.4%
53 | OC(CNCc1ccc2c(c1)OCO2)COc1ccccc1 (stereo not shown) | -5.74%
54 | CCn1ccnc1CN1CCCC(C(=O)c2ccc3cc(OC)ccc3c2)C1 (stereo not shown) | -70.6%
55 | Cc1cc(NC(=O)c2ccc(Cl)cc2)ccc1NC(=O)c1ccccc1Cl | 9.97%
56 | CC(C)=CCN1CCN(Cc2cccnc2)CC1CCO (stereo not shown) | -1.24%
57 | CCN(CC)S(=O)(=O)c1ccc(N2CCOCC2)c(NC(=O)CC2OC(=O)c3ccccc32)c1 (stereo not shown) | -26%
58 | COc1ccc(N2CCN(C(=O)Cc3ncc(C(F)(F)F)cc3Cl)CC2)cc1 | -51.9%
59 | O=c1c2[nH]c3ccc(F)cc3c2ncn1CC1CCCO1 (stereo not shown) | -16%
60 | CCN1CCCC1CNC(=O)c1cc(COc2ccc(C)c(C)c2)on1 (stereo not shown) | -65.2%
61 | CCc1c(C)nc2ncnn2c1N1CCC(C(=O)Nc2ccccc2)CC1 | -44.4%
62 | COc1ccc2c(c1)C1NC(=S)N[C@@](C)(O2)C1C(=O)Nc1ccccc1 (stereo partly shown) | -3.49%
63 | CCC(=O)Nc1ccc2c(c1)nc(CN1CCN(C(C)=O)CC1)n2C | -0.94%
64 | Cc1ccc(-n2cc(-c3ccccc3)c3c(N4CCN(C)CC4)ncnc32)cc1 | -9.95%
65 | N=c1c(C(=O)NCC2CCCO2)cc2c(=O)n3ccccc3nc2n1Cc1ccccc1Cl (stereo not shown) | -67.9%
66 | COc1ccc(CNC(=O)C2CCN(C(=O)c3cccc(Cl)c3)CC2)cc1 | -44.9%

Row | Structure (SMILES) | hERG current change (%, negative = inhibition) at 10uM
67 | CCN1/C(=C/C=C/c2oc3ccc(-c4ccccc4)cc3[n+]2CC)Oc2ccc(-c3ccccc3)cc21.CCOS(=O)(=O)[O-] | -2.14%
68 | Cc1cc(C(=O)CSc2ncn[nH]2)c(C)n1-c1cccc(S(=O)(=O)N2CCOCC2)c1 | -28.5%
69 | COc1ccc(OC)c(CNC(=O)C2CCN(S(=O)(=O)N3CCC(C)CC3)CC2)c1 | -31.8%
70 | CN(C)C1=NC[C@H](Cc2ccccc2)N1CCC1CCCC1 | -43.5%
71 | CCO[C@@H]1OC(C(=O)N2CCN(Cc3ccc4c(c3)OCO4)CC2)=C[C@H](c2cn(C(C)=O)c3ccccc23)[C@H]1CCCO | -39.7%
72 | CCN(Cc1ccccc1)CC(O)COc1ccccc1.Cl (stereo not shown) | -25.7%
73 | CCCNC(=O)CS(=O)Cc1nc(-c2ccccc2C)oc1C (stereo not shown) | 6.71%
74 | Cc1cccc(NC(=O)CN2CCN(C(=O)c3cncn3-c3ccc(F)cc3)CC2)c1C | -60.9%
75 | C=CCOC(=O)C1=C(C)NC(SCC(=O)N(CC)CC)=C(C#N)C1c1ccco1 (stereo not shown) | -51.3%
76 | CCc1sc(C(C2C(=O)CC(C)(C)CC2=O)C2C(=O)CC(C)(C)CC2=O)cc1[N+](=O)[O-] | -5.07%
77 | CC(=O)c1cccc(NC(=O)/C(=C\c2ccco2)NC(=O)c2cccs2)c1 | -9.8%
78 | COc1ccc(N2CCN(CCNC(=O)Nc3ccc([N+](=O)[O-])cc3OC)CC2)cc1 | -17.1%
79 | CCOC(=O)c1cc(-c2ccc(N3CCOCC3)cc2)nn1-c1ccccc1C(=O)O | 5.59%
80 | CC(C)[C@H](NC(=O)OCc1ccccc1)C(=O)OCc1cc(=O)oc2cc(O)ccc12 | -46.7%
81 | COc1cccc(CN2CCN(C(=O)c3cc(-c4cccnc4)nc4ccc(C)cc34)CC2)c1 | -12.7%
82 | CCOC(=O)N1CCN(C(=O)c2cccn3c(=O)c4sccc4nc23)CC1 | -35.9%
83 | COc1ccc(Cl)cc1NC(=O)CSc1nnc(COc2ccccc2)n1N | -5.96%
84 | CC1CN(Cc2cc(=O)oc3cc(O)ccc23)CC(C)O1 (stereo not shown) | -23.3%
85 | O=C(Nc1cccc([N+](=O)[O-])c1)C1CC(=O)N(Cc2ccccc2)C1 (stereo not shown) | -53.2%
86 | C/C(=C\c1ccccc1)CN1CCC(C(=O)N2CCCCC2)CC1.O=C(O)C(=O)O | -47.5%
87 | COc1cc(CN2CCC(CO)(CCOc3ccccc3)CC2)cc(OC)c1 | -67.3%
88 | O=C(c1ccc(CN2CCOCC2)cc1)N1CCC(Cc2ccccc2)CC1 | -3.35%
